# Only some compounds are listed: those with a hit (about 7.3% of all), similar ones and a draw of the others.
# ELG1 genotox: genotoxicity induction in ELG1-luciferase HEK293T cells. HEK293T ELG1-luciferase reporter, luminescence, 16 h. Potency, µM (top dose mostly 46 µM), inactives show at the highest dose activity change, positive = activation, hits mostly activators. actives 1.3% (n = 330,000); note: % of control where 0% means no effect; nearly all actives have a fitted effect of over 60% in size
#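 HEK293T cells expressing luciferase-tagged ELG1 were treated with compound or DMSO for 16 hr at 37°C. Luciferase activity was then read after 30 min with ONE-Glo at room temperature; rising signal flags genetic stress.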
# NPC1 prom act: NPC1 promoter activation; Huh7 NPC1 promoter luciferase reporter, 24 h; Potency, µM (titrated, usually from 9.22 µM), for inactives: at the highest dose activation, hits mostly activators; actives 2.4% (n = 320,000); note: % of control where 0% means no effect; nearly all actives have a fitted effect of over 60% in size
#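 Huh7 reporter cells (NPC1 promoter driving luciferase) are dosed with compound for 24 h at 37 °C, 5% CO2; luciferase detection reagent is then added and luminescence measured after 10 min at ambient temperature.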
# SMN2 splice enh: increases expression of the SMN2 splice variant; Potency, µM (highest dose often 46.1 µM), for the others: at the top dose activity change, positive = activation, hits mostly activators; AID 1458; actives 2.8% (n = 210,000); HEK293 SMN2-luciferase splicing reporter, luminescence, 30-36 h; note: % of control where 0% means no effect; nearly all actives have a fitted effect of over 55% in size
#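 HEK293 cells carry an SMN2 minigene-luciferase reporter in which exon 7 inclusion puts luciferase in frame. Cells were seeded at 2000 cells/well, attached for 10-12 hours, then exposed to compounds for 30-36 hours at 37C before ONE-Glo luminescence.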
# p53 reactivator: re-activators of mutant p53. H1299 p53-A138V BP100-luciferase reporter, luminescence, 24 h. Potency, µM (titrated, usually from 92.2 µM), for the others: top-dose activity change, positive = activation, most hits filed as activators. actives 0.063% (n = 320,000). AID 504706; note: % of control where 0% means no effect; nearly all actives have a fitted effect of over 45% in size
#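 p53-null H1299 cells stably carrying temperature-sensitive p53-A138V and a BP100-luciferase reporter were pinned with compounds (4-point, 1:5 series) and held 24 hrs at 37 deg C. Luminescence was read 10 min after detection reagent.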
# FLuc modulator: firefly luciferase modulation, counter-screen for miR-21 project. actives 6.9% (n = 360,000). purified FLuc, Km substrates, luminescence inhibition. Potency, µM (series often up to 57.5 µM), for inactives: top-dose activity change, negative = inhibition, most hits filed as inhibitors;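 note: plate controls were vehicle for no effect and reference inhibitor for full effect; nearly all actives have a fitted effect of over 55% in size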
# Target sequence (P08659 whole entry, looked up): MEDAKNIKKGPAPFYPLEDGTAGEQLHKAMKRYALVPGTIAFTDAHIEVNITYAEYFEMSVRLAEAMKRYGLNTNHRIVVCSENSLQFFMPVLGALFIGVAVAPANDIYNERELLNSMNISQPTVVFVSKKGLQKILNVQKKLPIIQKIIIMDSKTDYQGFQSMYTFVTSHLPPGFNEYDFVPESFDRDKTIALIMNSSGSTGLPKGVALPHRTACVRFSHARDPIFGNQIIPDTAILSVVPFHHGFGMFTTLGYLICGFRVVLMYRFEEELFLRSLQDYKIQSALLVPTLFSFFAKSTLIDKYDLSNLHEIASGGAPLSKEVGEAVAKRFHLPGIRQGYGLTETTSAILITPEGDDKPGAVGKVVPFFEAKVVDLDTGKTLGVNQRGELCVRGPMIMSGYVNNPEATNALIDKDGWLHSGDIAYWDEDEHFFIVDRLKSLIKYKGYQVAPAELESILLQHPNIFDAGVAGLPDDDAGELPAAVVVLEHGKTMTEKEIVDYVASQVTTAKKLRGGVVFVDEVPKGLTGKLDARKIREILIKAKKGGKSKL
#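 Purified P. pyralis luciferase, 10 nM final, with Km-level 10 uM D-luciferin and 10 uM ATP in 50 mM Tris acetate pH 7.5, 10 mM Mg acetate, 0.01% Tween-20, 0.05% BSA; 6-point qHTS titration about 60 µM downward; luminescence read.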
# Rab9 promoter act: activators of Rab9 promoter; Huh7 Rab9 promoter-luciferase reporter, luminescence, 24 h; Potency, µM (highest dose often 9.22 µM), inactives show top-dose activation, negative = inhibition, hits mostly activators; AID 485297; actives 2.8% (n = 320,000); note: % of control where 0% means no effect; nearly all actives have a fitted effect of over 60% in size
#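 Luminescence read-out: Huh7 cells stably expressing Rab9-luciferase, treated 24 h with compound at 37 °C, then lysed with luciferase reagent for 10 min at ambient before reading.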
# The depositor's hits bear a star; ? = inconclusive; nt = no result shown; ! = not active in a repeat; [ ] = dose if it differs, or a comment. Calls come from the whole dose curve; as a rule, active = well fitted curve in the direction sought with a large enough effect; inconclusive = small, poorly fitted or top-dose-only effect, or another doubt; inactive = no such curve, though single readings can be large; an effect the other way counts as inactive or inconclusive. Potency is the fitted concentration of half-maximal effect.
SMILES,ELG1 genotox,NPC1 prom act,SMN2 splice enh,p53 reactivator,FLuc modulator,Rab9 promoter act
COc1ccc(CCNC(=O)C(=O)NCC(c2ccc3c(c2)OCO3)N2CCOCC2)cc1 (configuration not stated),nt,nt,nt,nt,-1%,nt
CSc1ccccc1OCc1cc(C(=O)N2CCCC2c2nonc2C)no1 (configuration not stated),?,2µM*,nt,?,8.5µM*,2.2µM*
Cc1ccc(SCC(=O)NC2CCS(=O)(=O)C2)cc1C (configuration not stated),-1%,-2%,nt,2%,-1%,1%
O=C(Nc1ccccc1)N1CC2(CCN(C(=O)c3cccc(F)c3)CC2)C1,nt,nt,-1%,nt,nt,nt
CCC1CCCCN1C(=O)CSc1nc(-c2ccc(OC)cc2)cc(C(F)(F)F)n1 (configuration not stated),nt,nt,-16%,nt,-5%,nt
O=C(/C=C/c1ccccc1Cl)N1CCOCC1,13%,23%,nt,1%,?,4%
COc1ccc(-c2cc(C(=O)OC(C)C(=O)Nc3c(C)n(C)n(-c4ccccc4)c3=O)c3ccccc3n2)cc1 (configuration not stated),0%,1%,23%,1%,13µM*,-1%
CNc1nc(-c2ccc3c(c2)CCN3C(=O)c2ccc(F)cc2)cs1,3%,25%,2%,-2%,12µM*,?
CCOc1cccc(C(=O)Nc2ccc(NC(=O)c3ccccc3)c(C)c2)c1,-3%,0%,nt,3%,13µM*,2%
CCOC(=O)c1ccc(-c2nnc(-c3ccc(Cl)cc3Cl)o2)cc1,16%,0.63µM*,3.5µM*,nt,3%,0.5µM*
Cc1cc(/C=C2/NC(=O)N(c3ccccc3)C2=O)c(C)n1C(C)C,?,3.2µM*,10µM*,?,4.8µM*,1.6µM*
O=C(CSc1nnc(SCc2ccc(Cl)cc2)s1)N1CCOCC1,0%,-15%,-6%,2%,15µM*,0%
NC(=O)C1CCN(c2ncnc3c(-c4ccccc4)nsc23)CC1,13%,3.5µM*,12%,?,11µM*,3.5µM*
O=C(Cc1coc2ccc3ccccc3c12)N1CCc2ccccc21,-2%,?,-26%,-12%,2%,7%
N#CC(C#N)=C1C=CC=CN1/C(=C\c1ccccc1)C(=O)c1cccs1,-3%,-3%,8%,-4%,19µM*,1%
Cc1cc(C)n2c(Nc3ccccc3)c(-c3ccccc3)nc2n1,nt,nt,-1%,nt,-10%,nt
Cn1c(SCc2c(F)cccc2Cl)nnc1-c1cccs1,13µM*,?,20µM*,?,15µM*,2.2µM*
O=C(N/N=C/c1ccco1)c1cc(-c2ccc3ccccc3c2)n[nH]1,3%,-1%,-1%,-4%,19µM*,1%
Cc1ccc(S(=O)(=O)c2cn(CC(=O)Nc3ccc(F)cc3)c3cc4c(cc3c2=O)OCO4)cc1,nt,nt,-14%,nt,-1%,nt
CC(C)=C[C@H]1[C@@H](COC(=O)c2cc3c(cc2Cl)OCO3)C1(C)C,nt,nt,-5%[9.22 µM],nt,nt,nt
COc1ccc(NC(=O)N2CC[C@@]3(CCCN(C(=O)c4csnn4)C3)C2)cc1,nt,nt,-16%,nt,nt,nt
Nc1nnc(N2CCCCC2)s1,1%,-3%,-19%,-1%,12%,3%
O=C(O)c1ccc(/C=C2\CCCc3c2nc2ccccc2c3C(=O)O)cc1,-2%,-41%,nt,-2%,2%,0%
COc1cccc(CNC(=O)Cn2ncc3c(=O)oc4ccccc4c32)c1,9%,-5%,11%,-1%,-1%,-3%
Nc1cccc(-c2cnc3ccccc3n2)c1,9.2µM*,2.5µM*,nt,nt,7.6µM*,?
SMILES,ELG1 genotox,NPC1 prom act,SMN2 splice enh,p53 reactivator,FLuc modulator,Rab9 promoter act
COc1ccc(/C=C/C(=O)Oc2cccc(/C=N/NC(=O)Cc3ccc(Br)cc3)c2)cc1,?,3.5µM*,nt,19%,?,3.2µM*
CC(=O)c1ccc(NC(=O)c2ccc3c(=O)n4c(nc3c2)CCCCC4)cc1,-8%,-6%,nt,-6%,-19%,2%
Cc1cc(C)cc(NC(=O)c2cc(C)n(Cc3cccs3)c2C)c1,?,1.1µM*,nt,11%,0.34µM*,0.71µM*
CS(=O)(=O)N1CCc2cc(NC(=O)c3ccc(Cl)cc3Cl)ccc21,0%,5%,9%,-2%,19µM*,15%
O=Cc1sc(Nc2ccccc2)nc1Cl,-3%,-2%,-17%,21%,?,2%
COc1ccc(NC(=O)CO/N=C(\C)c2cccs2)cc1,1%,-1%,-4%,9%,-19%,-2%
Fc1cccc(Cl)c1CN1CCN(c2nc3ccccc3s2)CC1,15µM*,2.5µM*,nt,?,5.4µM*,2.5µM*
COc1c(Cl)cccc1-c1cn2ccccc2n1,4.1µM*,0.79µM*,nt,?,0.54µM*,1.3µM*
Cc1ccc(-n2ncc3c2CC(C)(C)CC3NC(=O)CCN2CCCCC2=O)cc1 (configuration not stated),-5%,-1%,nt,-2%,1%,10%
COc1ccc(Cc2nc(-c3cccs3)no2)cc1OC,-2%,1%,-24%,5%,?,-6%
O=S(=O)(c1ccccc1)N1CCC2(CCCN(Cc3nccs3)C2)CC1,nt,nt,-14%,nt,nt,nt
CCC(=O)NC(=S)Nc1cccc(NC(=O)CC)c1,1%,-3%,1%,-2%,14%,-9%
COc1ccc(NC(=O)CCN2C(=O)[C@@H]3[C@H](C2=O)[C@H]2C=C[C@@H]3C2)cc1,6%,7%,nt,1%,-6%,-2%
CCOC(=O)O[C@]1(C(=O)COC(=O)CC)CC[C@@H]2[C@@H]3CCC4=CC(=O)C=C[C@@]4(C)[C@H]3[C@H](O)C[C@]21C,nt,nt,-12%[20.6 µM],nt,nt,nt
CCOc1cc(C(=S)N2CCCC2)ccc1OCc1ccccc1,0%,-1%,nt,-12%,3%,1%
NC(=O)[C@@H]1CCCN1C(=O)c1ccc2oc(CCc3ccccc3)nc2c1,?,?,nt,4%,-19%,?
CC(=O)N1CCN(c2csc3ccc(Br)cc3c2=O)CC1,nt,nt,nt,nt,15µM*,nt
Cc1ccc(NC(=O)C2C3/C=C\CCCCC32)cc1 (configuration not stated),15%,?,?,?,?,3.5µM*
O=c1cc(O)c2sc3nc4c(c(C(F)(F)F)c3c2[nH]1)CCCCC4,2%,-2%,nt,10%,17µM*,5%
O=C(Nc1ccc(Cl)cc1)c1ccc2c(=O)n3c(nc2c1)CCCCC3,12%,15%,nt,nt,?,19%
CCOc1ccc2nc(SCC(=O)c3cccs3)sc2c1,15µM*,2.5µM*,?,?,2.7µM*,2.8µM*
CCCCN(CCCC)S(=O)(=O)c1ccc(NC(=O)c2c(-c3ccccc3)noc2C)cc1,nt,nt,-8%,nt,-5%,nt
COc1ccc(CNC(=O)c2ccc(C(C)(C)C)cc2)cc1,?,3.2µM*,nt,11%,3µM*,2.8µM*
Cc1nc2ccccn2c(=O)c1NC(=O)c1ccc(C(F)(F)F)cc1,nt,nt,nt,nt,1%,nt
c1ccc(C2Nc3cccc4cccc(c34)N2)cc1,-3%,?,nt,nt,15µM*,22%
